# Legend:
# Assay in all cases: DAPPL (digital affinity profiling via proximity ligation, sequencing); 10 mM Tris-HCl pH 7.5, 50 mM NaCl, 1 mM DTT, 4% glycerol, room temperature, 30 min; GST-TFs on glutathione beads, 16-mer random dsDNA library, 0.1% formaldehyde crosslink after washing; high values mean tight binding
# [1] = target: T1, FLI1 (Homo sapiens, UniProt Q01543 1-452); conditions: protein: recombinant; tags: N-terminal GST; dsDNA, one strand shown
# T1 sequence: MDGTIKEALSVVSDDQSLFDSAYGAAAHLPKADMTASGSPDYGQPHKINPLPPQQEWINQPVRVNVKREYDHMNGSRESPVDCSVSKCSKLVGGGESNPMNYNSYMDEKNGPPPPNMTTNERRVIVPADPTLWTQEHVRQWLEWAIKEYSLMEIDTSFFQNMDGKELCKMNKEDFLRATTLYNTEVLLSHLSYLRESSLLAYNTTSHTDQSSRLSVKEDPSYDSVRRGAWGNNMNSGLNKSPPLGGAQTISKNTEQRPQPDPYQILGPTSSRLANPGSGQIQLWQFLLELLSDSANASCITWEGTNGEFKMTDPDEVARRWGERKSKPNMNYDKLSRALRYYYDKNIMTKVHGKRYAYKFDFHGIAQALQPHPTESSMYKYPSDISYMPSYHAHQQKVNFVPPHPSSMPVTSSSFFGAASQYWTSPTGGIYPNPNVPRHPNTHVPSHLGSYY
# Outline: (§1)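 GST fusions of human transcription factors were expressed in yeast and captured with glutathione beads. Once given DNA barcodes and pooled alongside a tag-only sample, they were incubated for 30 min at room temperature with 200 nmole of a random double-stranded 16-mer DNA library in Tris/NaCl/DTT/glycerol buffer, then washed, crosslinked (0.1% formaldehyde), proximity-ligated, PCR-amplified and sequenced on an Illumina NextSeq500. The binding signal of each hexamer is its read frequency for a factor divided by its frequency for the tag-only sample.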
# [2] = target: T2, ELK1 (Homo sapiens, UniProt P19419 1-428); conditions: protein: recombinant; tags: N-terminal GST; dsDNA, one strand shown
# T2 sequence: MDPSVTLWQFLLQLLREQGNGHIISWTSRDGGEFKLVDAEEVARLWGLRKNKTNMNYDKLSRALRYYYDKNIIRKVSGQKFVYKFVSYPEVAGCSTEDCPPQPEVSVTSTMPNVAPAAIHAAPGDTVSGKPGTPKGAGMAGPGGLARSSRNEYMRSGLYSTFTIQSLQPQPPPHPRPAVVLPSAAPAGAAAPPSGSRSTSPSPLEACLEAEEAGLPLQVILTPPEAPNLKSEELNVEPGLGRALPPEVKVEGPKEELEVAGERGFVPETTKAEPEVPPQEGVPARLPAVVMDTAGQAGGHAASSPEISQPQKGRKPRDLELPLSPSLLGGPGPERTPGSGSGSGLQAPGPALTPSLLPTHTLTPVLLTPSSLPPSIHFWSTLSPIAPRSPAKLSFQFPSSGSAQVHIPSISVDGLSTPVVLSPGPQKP
# Outline: as §1
# [3] = target: T3, GABPA (Homo sapiens, UniProt Q06546 1-454); conditions: protein: recombinant; tags: N-terminal GST; dsDNA, one strand shown
# T3 sequence: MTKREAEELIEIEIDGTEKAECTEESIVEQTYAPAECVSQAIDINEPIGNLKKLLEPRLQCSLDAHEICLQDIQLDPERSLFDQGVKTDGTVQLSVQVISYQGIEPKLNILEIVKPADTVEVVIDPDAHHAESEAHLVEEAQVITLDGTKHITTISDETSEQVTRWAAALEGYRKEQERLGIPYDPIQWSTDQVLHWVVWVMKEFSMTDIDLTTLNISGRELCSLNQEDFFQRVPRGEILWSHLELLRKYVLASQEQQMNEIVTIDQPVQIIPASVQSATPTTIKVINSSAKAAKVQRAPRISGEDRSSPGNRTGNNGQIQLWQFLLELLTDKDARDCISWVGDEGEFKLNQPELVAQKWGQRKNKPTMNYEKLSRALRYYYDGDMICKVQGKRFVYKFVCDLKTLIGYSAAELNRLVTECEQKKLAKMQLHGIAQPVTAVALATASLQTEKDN
# Outline: as §1
# [4] = target: T4, ERG (Homo sapiens, UniProt P11308 1-479); conditions: protein: recombinant; tags: N-terminal GST; dsDNA, one strand shown
# T4 sequence: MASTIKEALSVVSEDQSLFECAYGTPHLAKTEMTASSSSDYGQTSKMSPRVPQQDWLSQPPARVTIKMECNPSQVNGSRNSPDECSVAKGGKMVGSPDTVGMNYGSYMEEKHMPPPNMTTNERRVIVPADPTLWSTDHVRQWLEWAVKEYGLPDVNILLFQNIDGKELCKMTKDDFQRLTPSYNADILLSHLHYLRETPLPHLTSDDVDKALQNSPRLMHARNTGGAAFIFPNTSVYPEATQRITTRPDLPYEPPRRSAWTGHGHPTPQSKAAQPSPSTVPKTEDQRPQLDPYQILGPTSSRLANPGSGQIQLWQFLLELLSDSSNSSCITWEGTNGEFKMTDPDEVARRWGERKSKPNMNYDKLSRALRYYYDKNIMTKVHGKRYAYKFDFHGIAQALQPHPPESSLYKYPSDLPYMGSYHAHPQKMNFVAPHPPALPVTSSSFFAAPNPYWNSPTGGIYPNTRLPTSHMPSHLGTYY
# Outline: as §1
# [5] = target: ELF1 (Homo sapiens, UniProt P32519 1-619); conditions: protein: recombinant; tags: N-terminal GST; dsDNA, one strand shown
# Chain of ELF1 (P32519 whole entry): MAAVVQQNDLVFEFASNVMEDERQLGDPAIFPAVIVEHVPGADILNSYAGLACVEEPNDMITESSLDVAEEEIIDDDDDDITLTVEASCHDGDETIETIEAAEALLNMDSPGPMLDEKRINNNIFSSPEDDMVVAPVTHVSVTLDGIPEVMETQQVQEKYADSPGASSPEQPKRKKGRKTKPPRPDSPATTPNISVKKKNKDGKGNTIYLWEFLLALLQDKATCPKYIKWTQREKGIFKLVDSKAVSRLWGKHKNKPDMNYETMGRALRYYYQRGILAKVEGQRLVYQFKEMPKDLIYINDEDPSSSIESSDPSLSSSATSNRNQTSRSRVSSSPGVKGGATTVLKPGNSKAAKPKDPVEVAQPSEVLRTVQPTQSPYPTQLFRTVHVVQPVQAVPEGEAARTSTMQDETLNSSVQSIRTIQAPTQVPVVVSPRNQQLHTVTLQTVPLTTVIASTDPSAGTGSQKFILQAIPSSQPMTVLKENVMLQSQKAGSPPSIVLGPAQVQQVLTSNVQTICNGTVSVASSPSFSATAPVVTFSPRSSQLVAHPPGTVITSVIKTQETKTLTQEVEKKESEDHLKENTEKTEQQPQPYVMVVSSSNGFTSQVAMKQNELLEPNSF
# Outline: as §1
# [6] = target: T5, EHF (Homo sapiens, UniProt Q9NZC4 1-300); conditions: protein: recombinant; tags: N-terminal GST; dsDNA, one strand shown
# T5 sequence: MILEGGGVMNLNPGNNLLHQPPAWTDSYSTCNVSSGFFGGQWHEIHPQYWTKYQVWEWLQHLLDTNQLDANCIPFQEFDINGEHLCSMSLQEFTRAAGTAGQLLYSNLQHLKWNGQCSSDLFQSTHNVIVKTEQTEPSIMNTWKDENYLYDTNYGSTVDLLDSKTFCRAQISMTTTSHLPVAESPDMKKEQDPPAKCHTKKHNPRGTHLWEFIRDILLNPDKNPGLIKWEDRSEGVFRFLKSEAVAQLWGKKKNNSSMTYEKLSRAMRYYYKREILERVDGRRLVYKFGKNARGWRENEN
# Outline: as §1
# [7] = target: SPI1 (Homo sapiens, UniProt P17947 1-270); conditions: protein: recombinant; tags: N-terminal GST; dsDNA, one strand shown
# Outline: as §1
# [8] = target: SPIB (Homo sapiens, UniProt Q01892 1-262); conditions: protein: recombinant; tags: N-terminal GST; dsDNA, one strand shown
# Chain of SPIB (Q01892 whole entry): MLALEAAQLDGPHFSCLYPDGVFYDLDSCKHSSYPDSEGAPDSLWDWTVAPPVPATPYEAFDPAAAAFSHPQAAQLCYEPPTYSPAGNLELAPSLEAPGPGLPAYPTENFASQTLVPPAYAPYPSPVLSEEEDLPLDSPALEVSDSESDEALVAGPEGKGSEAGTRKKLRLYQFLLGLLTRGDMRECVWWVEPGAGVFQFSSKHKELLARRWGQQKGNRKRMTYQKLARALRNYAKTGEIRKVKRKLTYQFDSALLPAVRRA
# Outline: as §1
# [9] = target: T6, ELK3 (Homo sapiens, UniProt P41970 1-407); conditions: protein: recombinant; tags: N-terminal GST; dsDNA, one strand shown
# T6 sequence: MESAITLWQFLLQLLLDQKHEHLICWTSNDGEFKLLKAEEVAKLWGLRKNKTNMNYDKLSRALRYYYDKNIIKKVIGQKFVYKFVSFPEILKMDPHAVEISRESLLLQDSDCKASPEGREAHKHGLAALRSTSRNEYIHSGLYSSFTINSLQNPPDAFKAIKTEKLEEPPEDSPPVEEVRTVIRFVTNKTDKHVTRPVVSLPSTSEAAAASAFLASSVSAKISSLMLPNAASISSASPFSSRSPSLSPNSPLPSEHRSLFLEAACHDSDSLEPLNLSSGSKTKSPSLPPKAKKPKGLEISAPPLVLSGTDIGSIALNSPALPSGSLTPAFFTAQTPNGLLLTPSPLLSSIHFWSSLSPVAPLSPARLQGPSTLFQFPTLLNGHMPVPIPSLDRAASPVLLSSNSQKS
# Outline: as §1
# [10] = target: T7, FEV (Homo sapiens, UniProt Q99581 1-238); conditions: protein: recombinant; tags: N-terminal GST; dsDNA, one strand shown
# T7 sequence: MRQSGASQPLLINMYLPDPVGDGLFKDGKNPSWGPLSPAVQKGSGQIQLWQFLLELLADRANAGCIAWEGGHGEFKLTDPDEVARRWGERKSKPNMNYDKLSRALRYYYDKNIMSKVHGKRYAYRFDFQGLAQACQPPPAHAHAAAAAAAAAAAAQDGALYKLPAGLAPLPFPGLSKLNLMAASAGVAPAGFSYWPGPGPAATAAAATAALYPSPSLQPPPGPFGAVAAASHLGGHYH
# Outline: as §1
# [11] = target: ETV5 (Homo sapiens, UniProt P41161 1-510); conditions: protein: recombinant; tags: N-terminal GST; dsDNA, one strand shown
# Chain of ETV5 (P41161 whole entry): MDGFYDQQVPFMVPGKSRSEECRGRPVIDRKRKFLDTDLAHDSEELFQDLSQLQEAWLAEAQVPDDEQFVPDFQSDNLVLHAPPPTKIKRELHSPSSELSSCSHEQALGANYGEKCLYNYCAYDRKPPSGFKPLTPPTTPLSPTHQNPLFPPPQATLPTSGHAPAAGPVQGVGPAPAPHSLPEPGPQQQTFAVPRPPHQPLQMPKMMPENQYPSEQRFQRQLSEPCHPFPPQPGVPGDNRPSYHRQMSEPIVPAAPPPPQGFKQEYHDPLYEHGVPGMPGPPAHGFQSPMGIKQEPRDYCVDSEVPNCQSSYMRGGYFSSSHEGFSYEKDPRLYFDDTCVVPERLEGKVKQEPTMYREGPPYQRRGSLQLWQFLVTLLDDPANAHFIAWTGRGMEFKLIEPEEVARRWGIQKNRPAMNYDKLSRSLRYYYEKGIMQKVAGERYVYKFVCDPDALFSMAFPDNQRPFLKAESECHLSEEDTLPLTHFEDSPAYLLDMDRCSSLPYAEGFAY
# Outline: as §1
# [12] = target: HSF1 (Homo sapiens, UniProt Q00613 1-529); conditions: protein: recombinant; tags: N-terminal GST; chain copies: 3; dsDNA, one strand shown
# Chain of HSF1 (Q00613 whole entry): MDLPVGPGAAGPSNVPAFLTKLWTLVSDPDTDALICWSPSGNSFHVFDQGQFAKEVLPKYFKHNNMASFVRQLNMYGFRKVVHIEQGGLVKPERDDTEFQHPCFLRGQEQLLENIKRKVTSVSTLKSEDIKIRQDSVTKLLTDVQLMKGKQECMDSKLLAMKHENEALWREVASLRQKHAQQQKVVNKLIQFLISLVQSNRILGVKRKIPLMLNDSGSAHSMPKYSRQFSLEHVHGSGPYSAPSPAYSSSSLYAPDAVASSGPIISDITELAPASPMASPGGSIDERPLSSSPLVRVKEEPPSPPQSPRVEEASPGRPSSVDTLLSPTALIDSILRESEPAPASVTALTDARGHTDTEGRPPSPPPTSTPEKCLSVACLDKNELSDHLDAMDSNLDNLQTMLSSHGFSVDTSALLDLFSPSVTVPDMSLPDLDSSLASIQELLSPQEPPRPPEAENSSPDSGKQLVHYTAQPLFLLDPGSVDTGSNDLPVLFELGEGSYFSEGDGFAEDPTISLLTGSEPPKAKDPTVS
# Outline: as §1
# [13] = target: T8, SPIC (Homo sapiens, UniProt Q8N5J4 1-248); conditions: protein: recombinant; tags: N-terminal GST; dsDNA, one strand shown
# T8 sequence: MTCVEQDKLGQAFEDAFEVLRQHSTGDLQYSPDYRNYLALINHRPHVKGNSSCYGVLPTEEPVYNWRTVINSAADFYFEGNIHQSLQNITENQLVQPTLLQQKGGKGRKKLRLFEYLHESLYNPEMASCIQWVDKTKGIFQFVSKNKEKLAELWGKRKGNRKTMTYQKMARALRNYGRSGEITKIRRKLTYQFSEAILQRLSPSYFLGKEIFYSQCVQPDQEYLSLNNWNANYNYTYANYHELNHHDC
# Outline: as §1
# [14] = target: ELF4 (Homo sapiens, UniProt Q99607 1-663); conditions: protein: recombinant; tags: N-terminal GST; dsDNA, one strand shown
# Chain of ELF4 (Q99607 whole entry): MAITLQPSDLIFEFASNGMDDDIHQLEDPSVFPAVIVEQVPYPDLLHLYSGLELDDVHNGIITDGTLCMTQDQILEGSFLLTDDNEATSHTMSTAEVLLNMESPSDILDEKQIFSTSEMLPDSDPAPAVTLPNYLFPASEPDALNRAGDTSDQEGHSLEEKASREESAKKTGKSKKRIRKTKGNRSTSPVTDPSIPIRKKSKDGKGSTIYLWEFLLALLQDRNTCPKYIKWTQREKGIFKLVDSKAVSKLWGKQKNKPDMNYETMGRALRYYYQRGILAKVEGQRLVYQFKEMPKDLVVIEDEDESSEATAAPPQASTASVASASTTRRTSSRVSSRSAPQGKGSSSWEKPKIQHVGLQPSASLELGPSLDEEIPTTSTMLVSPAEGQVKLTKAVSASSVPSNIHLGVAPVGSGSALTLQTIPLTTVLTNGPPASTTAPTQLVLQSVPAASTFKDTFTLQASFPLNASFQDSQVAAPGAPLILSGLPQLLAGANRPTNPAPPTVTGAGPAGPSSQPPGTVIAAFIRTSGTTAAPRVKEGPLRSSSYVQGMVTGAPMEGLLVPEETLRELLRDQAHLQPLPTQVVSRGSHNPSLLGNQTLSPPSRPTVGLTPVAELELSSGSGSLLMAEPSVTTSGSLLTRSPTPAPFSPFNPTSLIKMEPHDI
# Outline: as §1
# [15] = target: T9, ELK4 (Homo sapiens, UniProt P28324-2 1-405); conditions: protein: recombinant; tags: N-terminal GST; dsDNA, one strand shown
# T9 sequence: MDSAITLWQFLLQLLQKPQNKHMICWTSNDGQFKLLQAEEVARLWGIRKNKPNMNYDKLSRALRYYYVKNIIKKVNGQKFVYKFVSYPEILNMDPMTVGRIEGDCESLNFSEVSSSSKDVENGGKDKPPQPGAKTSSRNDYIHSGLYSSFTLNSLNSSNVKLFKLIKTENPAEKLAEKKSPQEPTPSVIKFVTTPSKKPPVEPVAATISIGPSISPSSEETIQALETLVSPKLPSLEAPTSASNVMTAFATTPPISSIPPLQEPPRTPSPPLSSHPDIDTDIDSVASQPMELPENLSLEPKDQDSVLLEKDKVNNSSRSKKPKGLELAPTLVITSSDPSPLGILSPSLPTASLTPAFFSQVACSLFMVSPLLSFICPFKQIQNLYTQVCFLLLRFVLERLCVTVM
# Outline: as §1
# [16] = target: T10, ETV2 (Homo sapiens, UniProt O00321 1-342); conditions: protein: recombinant; tags: N-terminal GST; dsDNA, one strand shown
# T10 sequence: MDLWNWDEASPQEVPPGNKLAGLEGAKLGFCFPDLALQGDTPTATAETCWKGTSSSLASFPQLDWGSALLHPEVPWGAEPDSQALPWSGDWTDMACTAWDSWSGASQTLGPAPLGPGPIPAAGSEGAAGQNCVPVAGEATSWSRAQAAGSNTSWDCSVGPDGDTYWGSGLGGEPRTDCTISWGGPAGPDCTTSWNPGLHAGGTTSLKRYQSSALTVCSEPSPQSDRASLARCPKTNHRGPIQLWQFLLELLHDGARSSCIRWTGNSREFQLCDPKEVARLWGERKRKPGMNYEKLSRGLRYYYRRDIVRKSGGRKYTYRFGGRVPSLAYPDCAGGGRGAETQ
# Outline: as §1
# [17] = target: T11, ELF3 (Homo sapiens, UniProt P78545 1-371); conditions: protein: recombinant; tags: N-terminal GST; dsDNA, one strand shown
# T11 sequence: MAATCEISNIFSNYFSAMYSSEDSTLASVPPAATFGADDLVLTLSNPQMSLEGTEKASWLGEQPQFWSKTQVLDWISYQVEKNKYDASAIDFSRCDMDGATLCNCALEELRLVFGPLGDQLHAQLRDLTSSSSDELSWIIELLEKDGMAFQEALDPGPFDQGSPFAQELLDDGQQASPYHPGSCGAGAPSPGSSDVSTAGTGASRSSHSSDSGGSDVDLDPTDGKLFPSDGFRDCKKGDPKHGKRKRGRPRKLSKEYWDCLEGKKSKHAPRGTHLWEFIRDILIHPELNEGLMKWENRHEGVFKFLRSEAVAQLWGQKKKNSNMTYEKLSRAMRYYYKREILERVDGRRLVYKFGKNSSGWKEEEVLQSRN
# Outline: as §1
# [18] = target: CRX (Homo sapiens, UniProt O43186 1-299); conditions: protein: recombinant; tags: N-terminal GST; dsDNA, one strand shown
# Chain of CRX (O43186 whole entry): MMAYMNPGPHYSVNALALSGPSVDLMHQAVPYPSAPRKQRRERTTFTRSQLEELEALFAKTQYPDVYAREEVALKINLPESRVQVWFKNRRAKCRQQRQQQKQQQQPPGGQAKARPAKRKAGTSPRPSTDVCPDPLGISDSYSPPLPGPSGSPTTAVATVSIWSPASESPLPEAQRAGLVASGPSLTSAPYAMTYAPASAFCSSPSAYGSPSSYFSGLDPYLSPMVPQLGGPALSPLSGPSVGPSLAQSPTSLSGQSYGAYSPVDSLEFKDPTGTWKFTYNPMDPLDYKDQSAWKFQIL
# Outline: as §1
# [19] = target: ETV1 (Homo sapiens, UniProt P50549 1-477); conditions: protein: recombinant; tags: N-terminal GST; dsDNA, one strand shown
# Chain of ETV1 (P50549 whole entry): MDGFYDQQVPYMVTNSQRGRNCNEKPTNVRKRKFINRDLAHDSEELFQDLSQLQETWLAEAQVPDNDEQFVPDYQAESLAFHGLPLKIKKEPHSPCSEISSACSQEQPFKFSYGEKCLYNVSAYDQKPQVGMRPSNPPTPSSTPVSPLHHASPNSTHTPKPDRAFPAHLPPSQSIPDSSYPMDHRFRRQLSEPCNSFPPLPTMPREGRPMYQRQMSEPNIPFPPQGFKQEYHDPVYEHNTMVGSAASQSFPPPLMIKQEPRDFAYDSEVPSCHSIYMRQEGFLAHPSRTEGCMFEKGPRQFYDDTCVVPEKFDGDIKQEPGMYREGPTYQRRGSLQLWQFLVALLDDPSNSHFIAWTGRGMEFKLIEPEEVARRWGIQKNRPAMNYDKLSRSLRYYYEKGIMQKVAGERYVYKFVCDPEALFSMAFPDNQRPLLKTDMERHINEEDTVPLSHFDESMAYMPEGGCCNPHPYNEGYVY
# Outline: as §1
sequence,measurement,setting,value
GCTCCC,binding signal,[1],"1.37 fold enrichment (6-mer frequency, TF over GST control)"
same,binding signal,[2],"1.28 fold enrichment (6-mer frequency, TF over GST control)"
same,binding signal,[3],"1.34 fold enrichment (6-mer frequency, TF over GST control)"
same,binding signal,[4],"1.33 fold enrichment (6-mer frequency, TF over GST control)"
same,binding signal,[5],"1.37 fold enrichment (6-mer frequency, TF over GST control)"
same,binding signal,[6],"1.33 fold enrichment (6-mer frequency, TF over GST control)"
same,binding signal,[7],"1.26 fold enrichment (6-mer frequency, TF over GST control)"
same,binding signal,[8],"1.28 fold enrichment (6-mer frequency, TF over GST control)"
same,binding signal,[9],"1.18 fold enrichment (6-mer frequency, TF over GST control)"
same,binding signal,[10],"1.28 fold enrichment (6-mer frequency, TF over GST control)"
same,binding signal,[11],"1.39 fold enrichment (6-mer frequency, TF over GST control)"
same,binding signal,[12],"1.07 fold enrichment (6-mer frequency, TF over GST control)"
same,binding signal,[13],"1.16 fold enrichment (6-mer frequency, TF over GST control)"
same,binding signal,[14],"1.32 fold enrichment (6-mer frequency, TF over GST control)"
same,binding signal,[15],"1.4 fold enrichment (6-mer frequency, TF over GST control)"
same,binding signal,[16],"1.32 fold enrichment (6-mer frequency, TF over GST control)"
same,binding signal,[17],"1.35 fold enrichment (6-mer frequency, TF over GST control)"
same,binding signal,[18],"1.04 fold enrichment (6-mer frequency, TF over GST control)"
same,binding signal,[19],"1.24 fold enrichment (6-mer frequency, TF over GST control)"

# Reference: paper PMC7862700, “An all-to-all approach to the identification of sequence-specific readers for epigenetic DNA modifications on cytosine”
